# Reference: PubChem BioAssay AID624483 (NMMLSC, 2012)
# Among all 360,000 compounds or so, about 11,000 (3.1%) were called active. Not shown: some 2% with an inconclusive outcome. No stated cut-off is given here; in the data, active means fluorescence intensity above about 16000; inconclusive means no clear call, values can overlap the other calls; inactive means below that. Only a selection was taken, and actives are over-represented in it overall.
# Assay: counter-screen for toxin protease inhibitors: compound fluorescence, primary screen, artefact control for toxin protease inhibitor project, biochemical, multiplex microsphere, HTS (AID 624483)
# Settings: compound autofluorescence counterscreen, microsphere flow cytometry; stronger effect = higher value
row,Compound,fluorescence intensity
1,CC1CCN(C(=O)c2ccc(S(=O)(=O)Cc3cc(F)ccc3F)c([N+](=O)[O-])c2)CC1,2510 (inactive)
2,C=CCn1c(COc2ccccc2C)nnc1SCC(=O)O,2820 (inactive)
3,CCCN(CCC)c1nc2c(C)cccn2c(=O)c1/C=C1/SC(=S)N(Cc2ccco2)C1=O,25600 (active)
4,CCOc1ccc(NC(=O)c2ccc(NC(=O)COC(=O)c3ccc(NC(=O)CC#N)cc3)cc2)cc1,4430 (inactive)
5,CC(=O)N(OCc1ccc(OC(C)C)c(Cl)c1)C(C)=O,4420 (inactive)
6,CCNC(=O)N1CCN(S(=O)(=O)c2ccc3c(c2)OCCCO3)CC1,5340 (inactive)
7,COc1ccc(S(=O)(=O)N2CCCCCC2)cc1NC(=O)Cc1ccc(OC)c(OC)c1,3920 (inactive)
8,Cc1ccnc2nc(C(=O)Nc3nnc(-c4ccccc4)o3)nn12,4840 (inactive)
9,CCCOc1ccc(C2NC(=O)NC(c3ccccc3)=C2C(C)=O)cc1OCC (centres undefined),16800 (active)
10,CCOC(=O)c1cccc(NC(=O)CCOc2ccccc2)c1,3720 (inactive)
11,CN(C)c1nc(N)nc(CSc2nnnn2-c2cccc3ccccc23)n1,16800 (active)
12,CC1(C)OC(=O)C2=C(C[C@@H](C3CC3)O[C@H]2CCc2cccc(Cl)c2)O1,6150 (inactive)
13,O=C(NCCS(=O)(=O)N1CCN(c2ccccc2)CC1)c1cc(=O)c2ccccc2o1,2940 (inactive)
14,CCOC(=O)[C@]12CCC=C1N(Cc1ccco1)C(=O)[C@H](CC(=O)N1CCSCC1)C2,4160 (inactive)
15,O=C(OCC(=O)N1CCCCCC1)c1ccc(Cl)nc1,3860 (inactive)
16,CC(C)(C)c1ccc(CN2C(=O)c3ccccc3S2(=O)=O)cc1,3970 (inactive)
17,O=C(NCc1ccccn1)[C@@H]1CCCN1C(=O)[C@@H]1CCCN1C(=O)c1ccccc1,5750 (inactive)
18,Cc1cccc(OCc2nnc(SCn3nnc4ccccc4c3=O)o2)c1,4060 (inactive)
19,O=C(COc1ccc2c3c(c(=O)oc2c1)CCC3)NC1CCCCC1,9280 (inactive)
20,COc1ccc(N2CCN(C(=O)c3cn(C)c4ccc(S(=O)(=O)N5CCOCC5)cc4c3=O)CC2)cc1,5270 (inactive)
21,COc1cc(NC(=O)c2ccccc2)c(OC)cc1NC(=O)Cc1ccccc1,4090 (inactive)
22,C#CCNC(=O)C[C@@H]1C[C@@]2(C(=O)OCC)CCCC=C2N(Cc2ccco2)C1=O,4250 (inactive)
23,Cc1cc(C)c2cc(CN(Cc3cccs3)Cc3nnnn3CC3CCCO3)c(=O)[nH]c2c1 (centres undefined),11000 (inactive)

row,Compound,fluorescence intensity
1,O=C(COc1ncnc2ccccc12)NC(=O)NCc1ccccc1,16500 (active)
2,COc1cccc(N2CCN(C3CC(=O)N(c4ccc(Cl)cc4)C3=O)CC2)c1 (centres undefined),2900 (inactive)
3,O=C(Nc1ccc(N2CCOCC2)cc1)c1cccc2c(-c3ccc(F)c(F)c3)coc12,3990 (inactive)
4,O=C(/C(=N\O)n1cncn1)c1ccc(Br)cc1Br,21600 (active)
5,CC(C)(O)C#Cc1ncc(C(F)(F)F)cc1Cl,4380 (inactive)
6,CCOc1ccccc1N1C(=O)CC(Sc2nccc(C)n2)C1=O (centres undefined),4180 (inactive)
7,Cn1c(=O)c2c(nc(Br)n2CCSc2nc3ccccc3o2)n(C)c1=O,20900 (active)
8,COC(=O)[C@]12CCCCC=C1N(Cc1ccc(Cl)cc1Cl)C(=O)[C@H](CC(=O)NCc1cccc3ccccc13)C2,5890 (inactive)
9,Cn1c(=O)oc2cc(S(=O)(=O)NCCC(=O)NCc3ccccc3Cl)ccc21,4110 (inactive)
10,Clc1ccc(C=NC23CN4CN(CN(C4)C2)C3)cc1,3520 (inactive)
11,COC(=O)c1ccc2nc(-c3ccc(F)cc3)c(Cc3ccc(C)cc3)n2c1,7460 (inactive)
12,CCOC(=O)Cn1c2c(c(-c3ccccc3OC)cc1=O)CCCC2,23500 (active)
13,O=S1(=O)CC(NCc2ccccc2)C(Nc2ccc(Cl)cc2)C1 (centres undefined),3670 (inactive)
14,CCn1ncc(C2=NOC(C(=O)Nc3ccccc3C(=O)OC)C2)c1C (centres undefined),21900 (active)
15,Cn1c(=O)c(=O)n(C)c2cc(S(=O)(=O)NCCN3CCN(c4ccccc4F)CC3)ccc21,5840 (inactive)
16,Cc1cc(OC(C)C(=O)NC2CC(C)(C)NC(C)(C)C2)c2c(C)cc(=O)oc2c1 (centres undefined),6440 (inactive)
17,COc1ccc(NC(=O)NNC(=O)COc2cc(C)c(Cl)c(C)c2)c(OC)c1,4710 (inactive)
18,O=c1oc2ccccc2c(=O)c2ccccc12,3730 (inactive)
19,COc1ccc(C)c(Cn2c(-c3nonc3N)nc3ccccc32)c1,8560 (inactive)
20,COc1ccc(-c2noc(CSc3ccc(C)cc3)n2)cc1,24000 (active)
21,O=C(O)CN(Cc1ccco1)S(=O)(=O)c1ccccc1,3010 (inactive)
22,COc1ccc(CCn2c(NCCCN3CCOCC3)nc3c2c(=O)[nH]c(=O)n3C)cc1,4180 (inactive)
23,O=C(NC1CCCCC1)C1CC(=O)N(CCc2ccccc2)C1 (centres undefined),21500 (active)

row,Compound,fluorescence intensity
1,CCC1=[N+]([O-])C(C)(/C(C)=N\O)N(O)C1(C)C (centres undefined),9530 (inactive)
2,CCOC(=O)C1CCN(C(=O)Nc2cccc(OC)c2)CC1,3130 (inactive)
3,COc1ccc(S(=O)(=O)n2cnc3ccccc32)c(C)c1,3080 (inactive)
4,NC(=O)C1CCN(CC(O)CSc2ccc(F)cc2)CC1 (centres undefined),3520 (inactive)
5,Cc1sc2nc(CC(N)=O)[nH]c(=O)c2c1-c1ccccc1,2450 (inactive)
6,CC1CCCCC1NC(=O)CSc1nnc(-c2ccncc2)n1CCCN(C)C (centres undefined),4240 (inactive)
7,COc1ccc(CNC(=O)C2CC(c3ccc(C(F)(F)F)cc3)=NO2)cc1 (centres undefined),4040 (inactive)
8,Cc1noc(C)c1C(=O)OCC(=O)/C=C1\N(C)c2ccccc2C1(C)C,23200 (active)
9,OC(c1ccc(Cl)cc1)C(CN1CCOCC1)c1ccccc1 (centres undefined),3680 (inactive)
10,CCOC1=C2[C@H]([C@H]3C(=O)N(c4ccccc4)C(=O)[C@H]3C1)[C@@H](c1ccccc1)N(S(=O)(=O)c1ccc(C)cc1)[C@H]2c1ccccc1,5740 (inactive)
11,CC1=CC(=NNS(=O)(=O)c2ccc([N+](=O)[O-])cc2)CC(C)(C)C1,3700 (inactive)
12,NC(=O)COc1ccc2c3c(c(=O)oc2c1)CCCCC3,24300 (active)
13,O=C1NC(O)CCN1C1CC(O)C(CO)O1 (centres undefined),6570 (inactive)
14,COc1ccc(CCNC(=O)c2c(C)nn(-c3ccccc3)c2Cl)cc1,5520 (inactive)
15,Nn1c(Cc2cccc3ccccc23)nnc1SCC(=O)N1CC(=O)Nc2ccccc21,3230 (inactive)
16,COc1cc(Cn2c3ccc(NC(=O)CC(C)c4ccccc4)cc3c(=O)n2C)ccc1F (centres undefined),3950 (inactive)
17,CCn1c(SCC(=O)c2ccc(Cl)s2)nnc1-c1cccs1,3490 (inactive)
18,Cc1cc(/C=C2/NC(=O)NC2=O)c(C)n1-c1cccnc1,8090 (inactive)
19,O=C(Nc1cccc(Cc2ccccc2)c1)Nc1ccc2nc([C@@H]3O[C@H](CO)[C@@H](O)[C@H](O)[C@H]3O)[nH]c2c1,5830 (inactive)
20,COc1ccccc1N(C)S(=O)(=O)c1ccc(C(=O)NC2CCCCCC2)cc1,5030 (inactive)
21,Cc1nc(C(F)(F)F)ccc1C(=O)N1CCC1(C)C(=O)NS(=O)(=O)c1ccc(F)cc1F (centres undefined),3750 (inactive)
22,CC(C)(C)OC(=O)N(Cc1ccccc1)Cc1ccc(OCc2cccc(NC(=O)c3ccccc3)c2)cc1,3640 (inactive)
23,COc1ccc(C(=O)N2CCCCC2c2cc(C(=O)Nc3ccccc3)no2)cc1 (centres undefined),3670 (inactive)

row,Compound,fluorescence intensity
1,COCCN1C(=O)N(c2ccc(Cl)cc2)C(=O)C1CC(=O)Nc1cc(OC)cc(OC)c1 (centres undefined),3750 (inactive)
2,COc1ccc(/C=N/Nc2nc3ccccc3c(=O)[nH]2)cc1,19400 (active)
3,COc1ccc(C(C)(O)c2nc(-c3cc(F)cc(F)c3)cs2)cc1 (centres undefined),3820 (inactive)
4,CCOC(=O)C1=CN(Cc2ccc(Br)cc2)S(=O)(=O)N(C)C1C (centres undefined),2790 (inactive)
5,CCOC(=O)N1CCN(C(=O)Cc2ccc(-n3c(=S)[nH]c4ccccc4c3=O)cc2)CC1,10600 (inactive)
6,Fc1ccc(-c2ccc(-c3nn4c(-c5ccco5)nnc4s3)o2)cc1,3990 (inactive)
7,COc1ncnc2c1ncn2CCCNCCN1CCOCC1,3370 (inactive)
8,CCOC(=O)c1cc(NC(=O)c2cccnc2)cc(C(=O)OCC)c1,24800 (active)
9,CCCCc1c(O)nc2n(c1=O)CCS2,22100 (active)
10,CCN(CC)c1nc(-c2ccccc2)cc(C(F)(F)F)c1C#N,2560 (inactive)
11,CCc1nc2ccc(C(=O)N3CCC(O)(Cc4ccccc4)CC3)cn2c1N(C)C(=O)Cc1ccccc1,3520 (inactive)
12,C=CCc1cccc2cc(C(=O)OCC)c(=O)oc12,2480 (inactive)
13,Cc1ccc2c(c1)N(CC(=O)N1CCCC(C)C1)C(=O)CO2 (centres undefined),6170 (inactive)
14,CN(Cc1ccc(C(F)(F)F)cc1)C(=O)[C@H]1O[C@@H](n2cnc3c(N)ncnc32)[C@H](O)[C@@H]1O,4210 (inactive)
15,CCc1nc2c(OCCOc3ccccc3)cccn2c1N(C)C(=O)c1cccs1,3880 (inactive)
16,CC1(C(=O)NS(=O)(=O)C2CC2)CCCN(C(=O)CSc2ccccc2)C1 (centres undefined),3670 (inactive)
17,Cc1c(Br)cc(C(=O)N2CCCCCC2)c(C)c1C,4200 (inactive)
18,CCCCNc1nc2c(c(=O)[nH]c(=O)n2C)n1CCOc1ccccc1,20600 (active)
19,COc1ccc(C(C#N)=C2C=CC(=NO)c3ccccc32)cc1,5680 (inactive)
20,O=C(CSc1ccc(-c2ccccc2)nn1)NCC1CCCO1 (centres undefined),3400 (inactive)
